Many of the other results were omitted from the sample, so hits are more common in it than they were.
Tgondii IFNg = T. gondii growth inhibition with IFN-gamma, primary screen, cell-based. 69,000 compounds, 3.8% hits. AID 1259416, 2018. Toxoplasma gondii growth in IFN-gamma-treated host cells; active compounds read low. activity change, negative = inhibition, % (concentration not given with the values); in the data active = activity change below about -70%, passing the limit was not always enough;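 also: host cells are HeLa cells infected with Toxoplasma gondii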
Each line names hits and unclear results; the compound was inactive in the other large screens.

Cc1ccc(-c2nc3ccccc3[nH]2)cc1	none
OCc1ccccc1-c1ccc2[nH]ncc2c1	none
CC(=O)Nc1ccc(C(=O)N(Cc2ccccc2C)C2(C(=O)NCc3ccccc3)CCN(C(C)=O)CC2)cc1	none
COc1ccc(-c2nc(SCC(=O)N3CCN(c4ccccc4OC)CC3)n[nH]2)cc1	none
CC(C)(C)OC(=O)N1CCCN(C(=O)Nc2ccc(C(F)(F)F)cc2)CC1	Tgondii IFNg -86
CN1CCN([C@@H]2CCN[C@H]2Cc2cnn(C)c2)CC1	none
C[C@@H]1CN([C@H](C)CO)S(=O)(=O)c2ccc(C#Cc3ccccc3F)cc2O[C@@H]1CN(C)C(=O)Cc1cccnc1	Tgondii IFNg -99
O=CNC1CCCc2c1[nH]c1ccc(Cl)cc21 (centres undefined)	Tgondii IFNg -81
Cc1cnn(Cc2nc(-c3ccc(NC(=O)c4ccc(C)c(F)c4)cc3)oc2C)c1	none
O=C(Nc1cnn(C23CC4CC(CC(C4)C2)C3)c1)C1CC(c2c(F)cccc2Cl)=NO1 (centres undefined)	Tgondii IFNg -84
C=CC(=O)N1CCc2ccc(=O)n(CC3CCOCC3)c2CC1	none
Oc1cc(-c2csc3ccccc23)cc2c1OCCN(CCn1cncn1)C2	none
COc1cccc(-n2c(=O)c(C(=O)NCc3cc(F)cc(F)c3)c(O)c3cccnc32)c1	Tgondii IFNg -101
Cc1ccc2c(NC(=O)CCn3c(=O)oc4cc(Cl)ccc43)n[nH]c2n1	none
Cc1oc(-c2cccc(C(F)(F)F)c2)nc1CN(C)Cc1cnc(N)nc1	none
CCOc1ccc(-c2nc(Cn3nnc(C(=O)Nc4cc(C)ccc4C)c3C)c(C)o2)cc1	none
CCOc1ccc(CNC(=O)Cn2ncc3c(N4CCCC4)ncnc32)cc1OCC	none
CCN1c2ccc(C)cc2C(=O)NC12CCN(C(=O)c1ccccc1)CC2	none
O=C(C1CCC1)N1CC[C@H]2CN(Cc3ccc(Cl)cc3)S(=O)(=O)[C@@H]2CC1	none
CCOC(=O)C1CCCN(C(=O)c2ccc(-c3nc(CN4CCc5ccccc54)c(C)o3)cc2)C1 (centres undefined)	none
COCC#Cc1ccc2c(c1)O[C@H](CN(C)C(=O)C1CCOCC1)[C@H](C)CN([C@@H](C)CO)S2(=O)=O	none
Cc1ccc2cc(C3(O)CCN(C(=O)c4ccc5c(c4)OCO5)CC3)ccc2n1	none
CN(C)[C@@H]1C[C@@H](C(=O)O)N(Cc2ncc[nH]2)C1	none
CS(=O)(=O)CC(=O)NCC1OCCc2cn(CC3CC3)nc21 (centres undefined)	none
CCCNC(=O)N(C)C[C@@H]1Oc2cc(C#C[C@H](C)O)ccc2S(=O)(=O)N([C@H](C)CO)C[C@H]1C	none
C[C@H](CO)N1C[C@H](C)[C@H](CN(C)C(=O)c2cnccn2)Oc2cc(C#CCC3CCCC3)ccc2S1(=O)=O	Tgondii IFNg -100
CC1CCN(S(=O)(=O)c2ccc3c(ccc(=O)n3CC(=O)Nc3ccc(Cl)cc3)c2)CC1	none
Cc1nc(-c2ccc(F)cc2)sc1CCNS(=O)(=O)c1ccc2c(c1)OCCO2	none
O=C1Cc2c([nH]c3ccc([N+](=O)[O-])cc23)-c2ccccc2N1	Tgondii IFNg -74
COc1cccc(CNC(=O)c2c(O)c3cccnc3n(-c3ccccc3)c2=O)c1	none
Cc1ncc(CO)c(CN(C)CC2COc3ccccc3O2)c1O (centres undefined)	none
Cc1cnn(Cc2nc(-c3ccc(NC(=O)c4cc(F)ccc4Cl)cc3)oc2C)c1	Tgondii IFNg -89
Cc1nn(Cc2nc(-c3ccc(NC(=O)c4ccc(N(C)C)cc4)cc3)oc2C)c(C)c1C	none
O=c1cc(O)c2c(=O)n3c4c(cccc4c2o1)CCC3	none
Cc1ccc(S(=O)(=O)Nc2ccc3c(c2)C(=O)N([C@H](C)CO)C[C@H](C)[C@@H](CN(C)Cc2ccc(C(F)(F)F)cc2)O3)cc1	none
COc1nc2ccccc2cc1CN1CCC(OCc2cccnc2)CC1	none
Cc1oc(-c2ccc(C(=O)N3CCCCCC3)cc2)nc1CN1CCc2ccccc21	Tgondii IFNg -101
O=C(Cn1ncc2c(N3CCCCCC3)ncnc21)NCc1ccc(F)c(Cl)c1	none
Cc1ccc(OCCS(=O)(=O)N2CCN3C(=O)CNC(=O)C3C2)cc1 (centres undefined)	none
CCOC(=O)c1noc2ncn(Cc3nc(-c4cccc(Br)c4)oc3C)c(=O)c12	none
CCC1CN(Cc2ncccc2F)CCN1C(C)C (centres undefined)	none
O=C(N/N=C/c1ccccc1O)c1ccccc1O	Tgondii IFNg -83
c1csc(CN2CCCn3cnc(CN4CCCC4)c3C2)c1	none
Cc1nc(CNC(=O)C2CCCN(C3CCN(Cc4cccnc4)CC3)C2)no1 (centres undefined)	none
Cc1ccc(-c2nc(Cn3nnc(C(=O)NCc4ccc(F)cc4)c3C)c(C)o2)cc1	none
